Experimental data: PubChem BioAssay AID1159580 (chemical genetic matrix, 2015)
Hit rate of the full screen: of about 5,500 compounds, about 2,000 (36%) were called active. Inconclusive results (about 18%) are left out. Cut-off read from the data, not from the text of the source: active = normalized growth mostly below about 0.91 (no sharp cut-off); inconclusive = no clear call, values can overlap the other calls; inactive = mostly above about 0.92. This is one part of the list.

Assay: chemical genetic growth profiling, strain panel (AID 1159580);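 note: tested at 20 µM; growth read once vehicle control cultures reached saturation at 30 °C; 1 = growth at the plate median or of vehicle wells; lower values mean less growth of the strain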
Conditions: S. cerevisiae deletion strains, growth OD

Measured: normalized growth

C[C@@]1(C2CCCC2)Cc2cc(OCC(=O)O)c(Cl)c(Cl)c2C1=O
inactive: locus YAL040C, strain CLN3, stronger effect = lower value 1 | locus YCL061C, strain MRC1 (second series), stronger effect = lower value 1.01 | locus YDR363W, strain ESC2, stronger effect = lower value 1.01 | locus YER002W, strain NOP16, stronger effect = lower value 1 | locus YMR307W, strain GAS1, stronger effect = lower value 1.01 | locus YNL128W, strain TEP1, stronger effect = lower value 1 | locus YNL175C, strain NOP13, stronger effect = lower value 1 | locus YNL197C, strain WHI3, stronger effect = lower value 1 | locus YNL224C, strain SQS1, stronger effect = lower value 1 | locus YNL322C, strain KRE1, stronger effect = lower value 1 | locus YOR083W, strain WHI5 (second series), stronger effect = lower value 1.01 | locus YPL055C, strain LGE1, stronger effect = lower value 1.01 | locus YPL241C, strain CIN2, stronger effect = lower value 1.01
